Compound activity: PubChem, several laboratories
MsrA inhibitor = inhibitors of bovine MsrA; purified bovine MsrA, absorbance read-out; inhibition, % at 15.5 µM; hit rate 0.75% among 360,000; AID 651718
GC-A act = GC-A (human) enzyme activation; hit rate 0.14% among 370,000; P16066; HEK293 GC-A cells, cGMP TR-FRET, EC30 ANP; 0% at EC30 ANP, 100% saturating ANP; activation, % at 10 µM; AID 1671463; in the data active = activation above about 40%
GC-B act = GC-B (human) receptor activation; hit rate 0.11% among 370,000; activation, % at 10 µM; HEK293-GC-B cells, CNP EC30, cGMP TR-FRET; 0% at EC30 CNP, 100% saturating CNP; AID 1920062; P20594;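 active = activation at 10 µM reaching about 35% in either raw or pattern-adjusted values, limit read from the data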
Target sequence (P20594 whole entry, looked up): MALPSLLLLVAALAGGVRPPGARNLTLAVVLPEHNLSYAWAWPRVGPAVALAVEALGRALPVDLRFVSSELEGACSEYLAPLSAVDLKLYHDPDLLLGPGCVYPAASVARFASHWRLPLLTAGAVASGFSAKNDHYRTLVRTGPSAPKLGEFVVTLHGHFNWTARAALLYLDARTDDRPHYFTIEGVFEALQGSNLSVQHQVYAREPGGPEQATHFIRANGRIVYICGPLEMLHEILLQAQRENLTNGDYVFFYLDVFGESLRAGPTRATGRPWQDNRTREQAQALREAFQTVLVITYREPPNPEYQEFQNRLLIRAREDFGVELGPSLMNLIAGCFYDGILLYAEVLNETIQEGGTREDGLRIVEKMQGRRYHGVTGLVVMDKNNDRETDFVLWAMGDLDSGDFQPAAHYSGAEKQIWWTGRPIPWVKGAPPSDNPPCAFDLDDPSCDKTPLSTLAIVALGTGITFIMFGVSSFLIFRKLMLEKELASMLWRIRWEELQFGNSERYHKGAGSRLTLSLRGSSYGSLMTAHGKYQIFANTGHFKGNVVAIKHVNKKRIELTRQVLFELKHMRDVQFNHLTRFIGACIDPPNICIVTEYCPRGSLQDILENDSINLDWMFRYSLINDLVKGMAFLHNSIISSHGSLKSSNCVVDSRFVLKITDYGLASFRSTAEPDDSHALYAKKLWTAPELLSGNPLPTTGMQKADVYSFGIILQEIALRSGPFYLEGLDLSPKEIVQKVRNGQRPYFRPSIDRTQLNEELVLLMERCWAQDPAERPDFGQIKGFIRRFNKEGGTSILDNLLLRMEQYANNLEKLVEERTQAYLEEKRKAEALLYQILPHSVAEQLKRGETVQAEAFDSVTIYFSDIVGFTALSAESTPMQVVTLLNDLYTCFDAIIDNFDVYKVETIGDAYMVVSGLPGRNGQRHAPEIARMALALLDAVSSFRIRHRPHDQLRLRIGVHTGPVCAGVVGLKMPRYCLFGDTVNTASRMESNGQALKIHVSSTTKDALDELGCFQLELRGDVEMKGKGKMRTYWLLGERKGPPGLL
MsrA act = activates bovine MsrA enzyme. purified bovine MsrA, absorbance read-out. activation, % at 10.6 µM. hit rate 0.3% among 360,000. AID 602163; in the data active = activation above about 7.5%
MsrA inh confirm = bovine MsrA inhibition, confirmed | shares compounds with MsrA inhibitor | purified bovine MsrA, absorbance read-out | inhibition, % at 15.5 µM | hit rate 41% among 2,300 | AID 651822;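 also: coupled to thioredoxin reductase with NADPH and selenocystamine and DMSO as substrate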
Of the large screens only hits and unclear results are named; the others gave an inactive call (follow-up assays come after a bar, where shown). Compounds with a hit are over-represented: about 1.2% of the library has one in this group of screens. Rule as the data show it, unless noted: active = inhibition above about 4.5%; inactive = the rest.

CCOC(=O)CSC1=C(C#N)C(=O)NC(c2ccc(OC)cc2)S1 (configuration not stated)	MsrA inhibitor 6.6 | MsrA inh confirm 6.3
CCOc1ccc(-n2c(SCC(=O)c3ccc4ccccc4c3)nnc2-c2cccc(Cl)c2)cc1	none (no result: MsrA inhibitor, MsrA act)
Cc1ccc2[nH]c(=O)c(CN(Cc3cccnc3)Cc3nnnn3CCN3CCOCC3)cc2c1	MsrA inhibitor 5.1 | MsrA inh confirm inactive
CC(C)(C)S(=O)N1C[C@@H]2CC(=O)C=C2[C@H]1CCO (some centres not stated)	none (no result: MsrA act)
Oc1cccc(/C=N/Nc2cc(N3CCOCC3)nc(N3CCOCC3)n2)c1	MsrA inhibitor 4.9 | MsrA inh confirm 6.2
COc1ccc(NC(=O)c2cccn(CC=C(C)C)c2=O)cc1	MsrA inhibitor 4.7 | MsrA inh confirm inactive
CNc1oc(-c2ccc(Cl)cc2)nc1C#N	MsrA inhibitor 4.8 | MsrA inh confirm inactive
O=C1C(Nc2cccc(O)c2)=C(N2CCCCC2)C(=O)c2ccccc21	MsrA inhibitor 14 | MsrA inh confirm inactive
COc1ccc(/C=N/NC(=O)c2[nH]c3ccc(Cl)cc3c2-c2ccccc2)c(C(=O)O)c1OC	MsrA inhibitor 5.2 | MsrA inh confirm 6.5
COC(=O)C[C@H]1CC[C@H]2[C@H](COc3ccc(NC(=O)c4ccccc4F)cc3C(=O)N2C)O1	none (no result: MsrA inhibitor, MsrA act)
CC(=O)Nc1sc2c(c1-c1cc3ccccc3o1)CCNC2	none (no result: MsrA inhibitor, MsrA act)
CCOc1cc(S(=O)(=O)N(CC)CC)c(OCC)cc1-n1cnnn1	MsrA inhibitor 25 | MsrA inh confirm 23
CC1(C)CC(N2CCCC2)=CC(=[N+]2CCCCC2)C1	MsrA inhibitor 5.7 | MsrA inh confirm inactive
CS(=O)(=O)c1ccc2nc(NC(=O)c3ccc(=O)[nH]c3)sc2c1	MsrA inhibitor 6.3 | MsrA inh confirm 6.0
Cc1ccc(C=Nn2c(-c3n[nH]c4c3CCC4)n[nH]c2=S)s1	none (no result: MsrA inhibitor, MsrA act)
O=C(N/N=C/C(Cl)=C/c1ccccc1)c1cnccn1	MsrA inhibitor 9.6 | MsrA inh confirm inactive
COc1cccc(/C=N/NC(=O)c2cc3c(OC)cccc3[nH]2)c1OC	MsrA inhibitor 5.3 | MsrA inh confirm inactive
CCOC(=O)N=Nc1c2ccccc2c2nc3no[nH]c3nc12	MsrA inhibitor 14 | MsrA inh confirm 18
COc1ccc(/C=C/C(=O)NC(=S)NNC(=O)c2ccco2)cc1	MsrA inhibitor 5.5 | MsrA inh confirm 4.9
COc1ccccc1N1CCN(S(=O)(=O)c2ccc3c(c2)n(C)c(=O)c(=O)n3C)CC1	none (no result: MsrA inhibitor, MsrA act)
COC(=O)c1ccc(/C=N/NC(=O)c2ccccc2Cl)cc1	none
O=C(O)c1ccc(S(=O)(=O)/N=C2\C=C(Nc3ccccc3F)C(=O)c3ccccc32)cc1	MsrA inhibitor 46 | MsrA inh confirm 47
CCN(C(=O)COC(=O)c1cc([N+](=O)[O-])ccc1N1CCOCC1)c1ccccc1	MsrA inhibitor 9.8 | MsrA inh confirm 5.5
Cc1ccsc1/C=N/NC(=O)c1ccccn1	MsrA inhibitor 5.7 | MsrA inh confirm inactive
CCOc1cc(/C=C2/NC(=O)NC2=O)cc([N+](=O)[O-])c1O	MsrA inhibitor 5.6 | MsrA inh confirm inactive
C[C@@H]1CCN(C2CC2)S(=O)(=O)c2c(cccc2N2CC[C@H](N(C)C)C2)O1	none (no result: MsrA inhibitor, MsrA act)
C=CCNC(=O)CN(C(=O)Cc1cccc(OC(F)(F)F)c1)c1cccc(Br)c1	none (no result: MsrA inhibitor, MsrA act)
O=c1cc(-c2ccc(O)cc2)oc2c(C3O[C@H](CO)[C@@H](O)[C@H](O)[C@H]3O)c(O)cc(O)c12 (some centres not stated)	none
O=C(NCCN1CCOCC1)/C(=C/c1ccc(Cl)cc1)NC(=O)c1ccccc1	none
Cc1ccc(S(=O)(=O)N2CCCC2C(=O)N2CCc3ccccc3C2)cc1 (configuration not stated)	none (no result: MsrA inhibitor, MsrA act)
CC1(C)OC(=O)C(=NNc2ccc(C(=O)O)cc2)C(=O)O1	MsrA inhibitor 4.8 | MsrA inh confirm inactive
Cc1nn(C)c(C)c1NC(=O)CCSc1nc(-c2ccco2)cc(C(F)(F)F)n1	none
CC(=O)Nc1nc2cc3c(cc2s1)OCO3	none
CC1(C)OC(=O)C(=NNc2ccccc2C(=O)O)C(=O)O1	MsrA inhibitor 4.9 | MsrA inh confirm inactive
CC1CN(c2ccnc3cc(Cl)ccc23)CCN1C(=O)c1ccc(Cl)cc1 (configuration not stated)	none (no result: MsrA inhibitor, MsrA act)
COc1ccc(-c2cc(-c3nnc(SCC(=O)Nc4ccc(OCc5ccccc5)cc4)n3N)[nH]n2)cc1	none (no result: MsrA inhibitor, MsrA act)
CCOC(=O)Cc1csc(NC(=O)/C=C/c2ccco2)n1	MsrA inhibitor 7.8 | MsrA inh confirm 4.6
Cc1cc(N2CCOCC2)ccc1/C=C1\NC(=O)N(CC(=O)Nc2ccc(F)cc2)C1=O	MsrA inhibitor 5.6 | MsrA inh confirm inactive
BrC(/C=N/Nc1nc(N2CCOCC2)nc(N2CCOCC2)n1)=C/c1ccccc1	MsrA inhibitor 5.5 | MsrA inh confirm inactive
O=C(c1cnn2c(C(F)(F)F)cc(-c3ccc(Br)cc3)nc12)N1CCOCC1	none
CCc1ccc(S(=O)(=O)/N=C2\C=C(NS(=O)(=O)c3ccccc3)C(=O)c3ccccc32)cc1	none
N#C/C(C(=O)N1CCCCC1)=C1\Nc2ccccc2S1	MsrA inhibitor 8.2 | MsrA inh confirm 5.0
O=C(NC(=S)NNC(=O)c1ccccc1O)c1ccco1	none
Cc1ccc(S(=O)(=O)NCCN=Cc2ccc(N(C)C)cc2)cc1	MsrA inhibitor 4.9 | MsrA inh confirm inactive
CC1(C)CC(=O)C=C(Nc2ccccc2NC(=O)c2ccc(F)cc2F)C1	none (no result: MsrA inhibitor, MsrA act)
Oc1ccc(/C=N/Nc2cc(N3CCOCC3)nc(N3CCOCC3)n2)cc1O	MsrA inhibitor 4.7 | MsrA inh confirm inactive
CC(C)C[C@@H]1COc2cc(Br)ccc2S(=O)(=O)N1Cc1cn(Cc2ccc(Cl)cc2)nn1	none (no result: MsrA inhibitor, MsrA act)
CCOc1cc(S(=O)(=O)NCCc2ccccc2C)c(OCC)cc1-n1cnnn1	none
Cc1noc(NS(=O)(=O)c2ccc(NC(=O)c3nn(-c4ccc(F)cc4)ccc3=O)cc2)c1C	none
Cc1ccccc1OCC(=O)N/N=C/c1ccc([N+](=O)[O-])o1	none
Cc1cccn2c(=O)c3cc(C(=O)NCCN4CCOCC4)c(=N)n(CCCN4CCOCC4)c3nc12	MsrA inhibitor 5.4 | MsrA inh confirm inactive
COc1cc(/C=N/N=C(/C(=O)c2ccccc2)c2ccccc2)cc(OC)c1O	none
CC1(C)CC(N2CCCC2)=CC(=[N+]2CCCC2)C1	MsrA inhibitor 5.9 | MsrA inh confirm inactive
COCCNC(=O)C1=NOC(Cn2cc(C#N)c(=O)n(C)c2=O)C1 (configuration not stated)	none
COC[C@H]1CCCN1c1ccc2c(c1)O[C@@H]1CCN(C1)S2(=O)=O	none (no result: MsrA inhibitor, MsrA act)
